Screen size: about 94,000 compounds; about 20 (0.02%) were called active. Roughly 1% stayed inconclusive and do not appear here. Not all results are given here. Values without a mark were called inactive. The call rests on the fitted dose curve; in most records, active means well fitted activation curve with a large enough effect; inconclusive means small, poorly fitted or top-dose-only effect; inactive means flat fitted curve, though single readings scatter.

The experiment is described as follows: qHTS of alpha-syn Inhibitors: NCGC Sytravon Library Screen. Further: 0% is about no effect. Particulars: S. cerevisiae alpha-synuclein toxicity rescue, BacTiter-Glo growth, 24 h; series mostly up to 46.1 µM; growth rescue (activation): at the top concentration. The method in brief: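 Growth restoration measured by BacTiter-Glo luminescence after 24 hr at 30 deg C; alpha-synuclein yeast, raffinose-pregrown to mid-log, were added at OD600=0.02 in galactose medium onto pinned compounds.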
For `COc1ccc(CN2C(=O)C(CC(=O)NCCCCc3ccccc3)CC(C(=O)N3CCOCC3)=C2C)cc1` (configuration not stated), the “growth rescue (activation)” value was 1.23%.
Then `CCOC(=O)c1c(NC(=O)COC(=O)c2ccc(S(=O)(=O)C(F)F)cc2)sc(C(=O)N(C)C)c1C`, with -5.95%.
For `CC(=O)Nc1ccc(C(=O)NNC(=O)CCCCC(=O)NNC(=O)c2ccc(NC(C)=O)cc2)cc1`, the “growth rescue (activation)” value was -13.9%.
As for `O=C(O)CC12CC3CC(C1)CC(n1ncc(NCc4ccc(F)cc4)c(Cl)c1=O)(C3)C2`, the “growth rescue (activation)” value is 0.767%.
For `CCOc1cc2c(Cl)ncnc2c(OCC)c1OCC`, the “growth rescue (activation)” value was -10.8%.
Then `COc1ccc(N2CCN(C(=O)[C@@H](NC(=O)c3cc(OC)cc(OC)c3)C(C)C)CC2)cc1`, with 6.27%.
Then `O=C(NCCOc1ccccc1)c1ccccc1F`, with -4.85%; and `O=C(CSc1nnc(CN2CCCC2)n1-c1ccc(F)cc1)c1ccc2c(c1)OCO2`, with -7.99%.
For `C[C@H]1CN(c2ccc(Br)cc2)C(=O)[C@@H]1CC(=O)Nc1ccc(Br)cc1`, the “growth rescue (activation)” value is -0.722%.
Then `COC(=O)CNC(=O)c1cc(-c2ccncc2)nc2ccccc12`, with -6.59%; and `O=C(NC1CCCC1)c1cc(-c2ccccc2)on1`, with 12.5%.
Then `CCOc1ccc(C(CC(=O)O)n2cnnn2)cc1OC` (configuration not stated), with -9.12%; and `COCCN(Cc1nc(-c2ccc(C(F)(F)F)cc2)no1)C(C)C`, with 0.309%; and `CC(Nc1nc(C(F)(F)F)nc2ccccc12)c1cccs1` (configuration not stated), with -25.6%.
Then `CCc1noc(C)c1C(=O)OCC(=O)c1ccc(NC(=O)CC(C)C)cc1`, with 13.9%; and `CCc1nc2c(=O)[nH]cnc2o1`, with 2.78%; and `CN(Cc1ccc(F)cc1Cl)S(=O)(=O)c1cccs1`, with 10.8%.
Regarding `O=C(OCC(=O)N1CCCCCC1)c1cccc(Cl)c1Cl`, the “growth rescue (activation)” value is 4.74%.
Then `O=C(CN1CCCCC1)NC(=O)Nc1ccccc1F`, with -14.9%.
Then `Cc1ccc(O)c(NC(=O)c2cc(-c3ccco3)on2)c1`, with -16.3%; and `CCOC(=O)Cc1cc(=O)[nH]c(/N=C(\N)Nc2ccc(OC)cc2)n1`, with -4.69%.
For the compound `COc1ccccc1N(C)C(=O)c1cc(S(=O)(=O)N2CCc3ccccc32)cn1C`, the “growth rescue (activation)” value is 6.55%.
In the case of `COc1ccc(-c2ccc3[nH]c4c(c3c2)CCN2C[C@H]3[C@H](C)ON(C)[C@H]3C[C@@H]42)cc1`, the “growth rescue (activation)” value was -9.12%.
`CC(=O)Nc1ccccc1NC(=O)c1cc(C)cc(C)c1`: the “growth rescue (activation)” value is 4.72%.
Then `O=C(COC(=O)Cc1ccc(Cl)cc1Cl)NCc1ccco1`, with 17.9%; and `Cc1cc(=O)c2ccc(NC(=O)c3ccccc3)cc2[nH]1`, with 0.927%; and `Cc1cc2c3ccccc3[nH]c(=O)n2n1`, with -10.2%.
As for `COc1cccc(COC(=O)C2CCN(S(=O)(=O)c3cccs3)CC2)c1OC`, the “growth rescue (activation)” value is 5.75%.
Then `CSc1nc(-c2ccco2)nn1C(=O)c1ccccc1Cl`, with 6.42%.
For the compound `COc1ccc(C=C2CCC3C(CCCC34OCCO4)C2=O)cc1` (configuration not stated), the “growth rescue (activation)” value was -0.491%.
Then `Cc1cccc(NC(=O)c2cc([N+](=O)[O-])ccc2N2CCN(C)CC2)c1`, with -6.98%; and `CCN(CCNC(=O)C1=C(C)C(=O)OC12CCC(C)CC2)c1ccccc1` (configuration not stated), with 14.2%; and `CCCCN1C(=O)C(CC(=O)NC(c2ccccc2)c2ccccc2)CC(C(=O)N2CCOCC2)=C1C` (configuration not stated), with 1.76%.
In the case of `COCCn1c(C)cc(C(=O)COC(=O)/C=C/c2cccc(OC)c2)c1C`, the “growth rescue (activation)” value was 4.85%.
Then `C[C@@H]1CN([C@@H](C)CO)C(=O)c2cc(NS(C)(=O)=O)ccc2O[C@@H](C)CCCCO[C@H]1CN(C)C(=O)Nc1ccc2c(c1)OCO2`, with -4.92%; and `COc1ccc(C(=O)COC(=O)CNC(=O)c2cccs2)cc1Br`, with 13.6%; and `Cc1ccccc1NS(=O)(=O)CCCCC(Cl)(Cl)Cl`, with 4.69%.
Then `CC1CCN(C(=O)CCNC(=O)c2ccccc2)CC1`, with 9.67%; and `CC(C)CN(C(=O)COC(=O)c1ccc2ccccc2c1)c1c(N)n(Cc2ccccc2)c(=O)[nH]c1=O`, with -8.4%.
Then `COc1ccc(/C=C(\NC(=O)c2ccccc2)C(=O)NCCN2CCOCC2)cc1OC`, with -13%.
For the compound `Cc1ccc(SCCC(=O)Nc2cc(C)on2)cc1`, the “growth rescue (activation)” value was -5.87%.
As to `Cc1onc(-c2ccccc2Cl)c1C(=O)OCc1nnc(-c2ccccc2)o1`, the “growth rescue (activation)” value is 14.1%.

(Values after PubChem BioAssay AID1347070 (National Center for Advancing Translational Sciences (NCATS), 2019).)
